# According to PubChem BioAssay (NCI):
# The panel holds about 83,000 compounds, 20% with a hit somewhere; the sample as a whole holds those more often.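 Single-dose data. Exposure time 48 hours. Values below 10 considered active.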 Values without a mark were called inactive. Activity calls are given as the source filed them.
# Test system: MDA-MB-468 breast
# Experiment: NCI-60 one-dose screen, 48 h (100 = growth as untreated, 0 = no growth, -100 = all killed)
# Conditions: 10 µM unless noted
row,Compound,growth
1,CCOC(=O)C1CC(=O)c2cc(OC)c(OC)cc2C1 (stereo not given),84.9%
2,CCOC(=O)Nc1cc2c(c(N)n1)N=C(c1ccccc1)CO2,2.06% (active)
3,CCOC(=O)c1cnc2ccccc2c1Cl,97.4%
4,C=CCn1c(SCC(=O)Nc2ccc(C(=O)/C=C/c3cc4cc(OC)ccc4nc3Cl)cc2)nnc1-c1ccc(Br)cc1,85.7%
5,Cc1nc2ccccc2c(=O)n1-c1cccc(OCc2cn(-c3cccc(O)c3)nn2)c1,87.7%
6,OC(COCc1ccccc1)COCc1ccccc1,108%
7,O=C(CNc1c(Cl)cccc1Cl)Nc1ccc(-c2nc3ccccc3s2)cc1,-7.4% (active)
8,O=S(=O)(c1ccccc1)n1ccc(-c2ccc3c(c2)CCO3)n1,42.4%
9,COc1ccc(NC(=O)Nc2ccc(-c3ccc(OC)c(OC)c3)nc2C)cc1,83%
10,O=c1[nH]nc(-c2ccccc2)c2c(-c3ccccc3)onc12,1.46% (active)
